From PubChem BioAssay
Only some compounds are listed: those with a hit (about 9.9% of all), similar ones and a draw of the others.
ALDH1A1 inh: ALDH1A1 (human) enzyme inhibition. P00352. Purified ALDH1A1, NADH fluorescence, propionaldehyde substrate. Potency, µM (series often up to 75.3 µM), for inactives: at the top dose activity, negative = inhibition, actives largely listed as inhibitors. hit rate 7.3% among 220,000. AID 1030;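 also: plate controls were no enzyme wells and a reference inhibitor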
Target sequence (P00352 whole entry, looked up): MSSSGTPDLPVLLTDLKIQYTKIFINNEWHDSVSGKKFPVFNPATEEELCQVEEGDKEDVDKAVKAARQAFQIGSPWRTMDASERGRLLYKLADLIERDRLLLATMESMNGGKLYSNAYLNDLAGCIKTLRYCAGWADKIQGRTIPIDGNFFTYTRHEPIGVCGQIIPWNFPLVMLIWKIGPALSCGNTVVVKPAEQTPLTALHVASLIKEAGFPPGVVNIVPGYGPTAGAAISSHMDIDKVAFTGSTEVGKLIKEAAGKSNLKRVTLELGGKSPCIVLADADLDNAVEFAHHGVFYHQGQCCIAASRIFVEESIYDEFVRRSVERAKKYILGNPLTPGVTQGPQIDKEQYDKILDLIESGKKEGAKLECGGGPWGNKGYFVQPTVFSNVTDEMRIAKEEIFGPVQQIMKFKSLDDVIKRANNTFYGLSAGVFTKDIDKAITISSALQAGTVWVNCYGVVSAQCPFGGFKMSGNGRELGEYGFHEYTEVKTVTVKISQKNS
Tau FP inhib: blocks human tau fibril formation measured by polarization. Potency, µM (titrated, usually from 57.7 µM), inactives show at the top dose activity, negative = inhibition, most hits filed as inhibitors. P10636. hit rate 0.39% among 280,000. K18 P301L tau heparin fibrillization, Alexa594 FP, 6 h. AID 1468; active = well fitted curve in the direction sought with a large enough effect; inconclusive = small, poorly fitted or top-dose-only effect, or another doubt; inactive = no such curve, though single readings can be large; an effect the other way counts as inactive or inconclusive; also: nearly all actives have a fitted effect of over 55% in size
Target sequence (P10636 561-689 P618L limits assumed): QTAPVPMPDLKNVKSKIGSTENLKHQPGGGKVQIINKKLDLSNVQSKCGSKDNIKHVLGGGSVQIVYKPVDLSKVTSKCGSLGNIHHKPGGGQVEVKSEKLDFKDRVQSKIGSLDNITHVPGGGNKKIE
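Recombinant K18 P301L […], labeled with Alexa 594 at 0.24 uM over 15 uM unlabeled; heparin inducer 20 uM final; 37 C, 6 hr; FP endpoint.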
KDM4E inh: JMJD2E (human) inhibition. hit rate 1.6% among 230,000. B2RXH2. JMJD2E catalytic domain, FDH-coupled NADH fluorescence (FDH is formaldehyde dehydrogenase). Potency, µM (titrated, usually from 57.1 µM), without a hit: top-dose activity change, negative = inhibition, most hits filed as inhibitors;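 also: 0% = wells with enzyme and -100% = buffer wells without enzyme; nearly all actives have a fitted effect of over 50% in size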
Tau ThT inhib: tau fibrillization inhibition (ThT binding); Potency, µM (highest dose often 57.4 µM), for the others: at the top dose activity, negative = inhibition, actives largely listed as inhibitors; AID 1460; hit rate 2.1% among 270,000; recombinant tau K18 P301L, heparin-induced fibrillization, ThT fluorescence; active = well fitted curve in the direction sought with a large enough effect; inconclusive = small, poorly fitted or top-dose-only effect, or another doubt; inactive = no such curve, though single readings can be large; an effect the other way counts as inactive or inconclusive; also: nearly all actives have a fitted effect of over 55% in size
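Using a mix of unlabeled (15 uM) and Alexa 594-labeled (0.24 uM) tau K18 P301L, heparin-triggered fibrillization over 6 hr at 37 C was scored by ThT fluorescence.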
Tau fluor counter: counter-screen for tau fibril formation inhibitors | tau K18 P301L Alexa594 fluorescence, heparin fibrillization | Potency, µM (titrated, usually from 57.7 µM), for the others: top-dose activity change, negative = decrease | hit rate 0.93% among 280,000 | AID 1463; active = well fitted curve in the direction sought with a large enough effect; inconclusive = small, poorly fitted or top-dose-only effect, or another doubt; inactive = no such curve, though single readings can be large; an effect the other way counts as inactive or inconclusive; also: nearly all actives have a fitted effect of over 55% in size
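Human tau K18 P301L (15 uM unlabeled, 0.24 uM Alexa 594-labeled) in 100 mM sodium acetate pH 7 with 20 uM heparin, 6 hr at 37 C. ThT 30 uM added, 1 hr ambient; Alexa 594 FP and total fluorescence read at 555/632 nm.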
HPGD block: inhibitors of human 15-hydroxyprostaglandin dehydrogenase (HPGD) | P15428 | purified HPGD, NADH fluorescence kinetic, PGE2 substrate | Potency, µM, without a hit: at the highest dose activity change, negative = inhibition, hits mostly inhibitors | hit rate 4.3% among 150,000
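20 nM HPGD preincubated 15 min at room temperature with compound in 50 mM Tris-HCl pH 8, 0.01% Tween 20. Started with 1 mM NAD+ and 30 uM prostaglandin E2; NADH fluorescence (360/450 nm) read 5 times over 30-s intervals, last minus first.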
Starred values were filed as active, the others as inactive; ? = inconclusive; . = no result given; [ ] = another dose, or the depositor's remark. Unless noted, calls follow the shape of the dose curve; as a rule, active = well fitted inhibition curve with a large enough effect (not every such curve was filed as active); inconclusive = small, poorly fitted or top-dose-only effect, or another doubt; inactive = no such curve, though single readings can be large or run the other way. Unless noted, % is scaled to controls: 0 for no effect and ±100 for the full control effect; potency is read from the fitted curve at half-maximal effect.

SMILES | ALDH1A1 inh | Tau FP inhib | KDM4E inh | Tau ThT inhib | Tau fluor counter | HPGD block
CC1CCN(C(=O)c2ccc(NC(=O)C3CCCO3)cc2)CC1 (stereo not given) | ? | 0.9% | 2.4% | -9.1% | -2.4% | 0.708µM*
COc1ccc(CC(=O)N2CCOCC2)cc1 | 1.2% | -2.2% | 3.8% | -3.8% | -9.3% | -13.6%
O=C(c1ccccc1)N1CCN(C(=O)C23CC4CC(CC(C4)C2)C3)CC1 | 25.1µM* | 2.9% | ? | -8.0% | -4.6% | -8.8%
O=C(NNc1cc(Br)c(O)c(Br)c1)c1ccccc1 | 17.8µM* | 15.8µM* | -27.9% | 5.01µM* | ? | .
Cc1nc2nc(NCc3cccs3)nn2c(C)c1Cl | ? | -5.1% | ? | -9.9% | -5.2% | ?
Cc1ccccc1-n1nnnc1SCc1ncc(-c2ccccc2)o1 | 10µM* | -0.4% | 1.7% | ? | -16.0% | -17.6%
COc1ccc(-c2nc(SCC(=O)NC3CCCC3)c(-c3ccc(C)cc3)[nH]2)cc1OC | . | ? | . | ? | 17.8µM*[quencher] | .
O=C(Nc1cnn(Cc2c(Cl)cccc2Cl)c1)c1ccc([N+](=O)[O-])cc1 | ? | ? | -0.7% | -20.2% | 25.1µM*[quencher] | -14.6%
CC(C)(C)c1ccc(S(=O)(=O)CCc2ccccn2)cc1 | 7.08µM* | 2.8% | -0.2% | -3.7% | -3.2% | -13.5%
OC[C@@H](O)C1OC2NC(=S)OC2C1O (stereo not given in full) | -7.2% | -15.0% | -10.3% | -6.6% | -12.0% | .
CC(=O)N1CCC(=NNS(=O)(=O)c2ccc(C)c([N+](=O)[O-])c2)CC1 | 10µM* | 2.1% | 1.3% | -5.2% | -8.6% | -0.8%
O=C(O)c1ccc(NS(=O)(=O)c2ccc3c(c2)C2C=CCC2C(c2ccccc2F)N3)cc1 (stereo not given) | ? | ? | -23.1% | 31.6µM* | ? | .
CC(=O)c1sc2c(c1C)c(=O)n(-c1ccc(Cl)cc1)c(=O)n2Cc1cc(=O)n2cc(Cl)ccc2n1 | . | -0.9% | . | -7.0% | -9.1% | .
O=C(CNc1ccc2ccccc2c1)N/N=C/c1ccc(OC(=O)/C=C/c2ccco2)cc1 | 8.7% | -13.3% | 2.0% | 5.01µM* | 7.08µM*[quencher] | -10.7%
CCN1CCN(CCCNC(=O)C2c3ccccc3C(=O)N(C)C2c2ccc(OC)cc2)CC1 (stereo not given) | 2.7% | 10.4% | -0.4% | -6.9% | -2.9% | -11.7%
C/C(=N/Nc1nc(-c2ccccc2)cc(-c2ccccc2)n1)c1ccc(N)cc1 | -10.2% | 0.2% | 4.0% | ? | ? | -18.7%
O=C(Cn1c(=O)c(=O)n(Cc2ccccc2)c2ccc(Cl)cc21)Nc1cccc(F)c1 | ? | -4.7% | ? | -17.3% | -16.7% | ?
CNc1ccc(C2(O)C(=O)c3ccccc3C2=O)cc1 | 13.9% | -0.3% | 1.5% | 2.6% | 4.5% | -5.6%
CCC1=C2CC[C@H]3C(=O)N(CC(=O)OC)C(=O)[C@H]3[C@H]2[C@@]2(C)C(=NCC(=O)OC)OC(=O)N2C1=O | -4.9% | 2.8% | 8.5% | -8.8% | -13.8% | -9.6%
O=C(NCc1ccco1)c1nc2c(nnn2Cc2cccc(Cl)c2)c(=O)[nH]1 | 28.2µM* | 2.3% | 2.0% | -9.9% | -6.2% | 0.355µM*
Oc1c(I)cc(I)c2cccnc12 | 0.6% | 0.4% | 14.1µM* | -16.9% | -19.6% | ?
CC1=C(CC(=O)c2ccc(Cl)cc2)C(=O)c2ccccc2C1=O | 2.51µM* | ? | ? | ? | ? | -26.5%
COc1ccc(Cl)cc1NC(=O)c1c(NCc2cccnc2)sc2c1CCCC2 | . | -11.1% | . | 17.8µM* | ? | .
CCN(CCN(C)C)C(=O)Cn1ncc2c([nH]c3ccc(C)cc32)c1=O | . | -5.8% | . | -3.7% | 1.0% | .
CC(Sc1nnc(Nc2ccccc2)s1)C(=O)Nc1nc(-c2ccccc2)cs1 (stereo not given) | -1.5% | -4.2% | -2.0% | -3.0% | -9.1% | .
SMILES | ALDH1A1 inh | Tau FP inhib | KDM4E inh | Tau ThT inhib | Tau fluor counter | HPGD block
NNC(=O)c1cccc(S(=O)(=O)Nc2cccc(C(F)(F)F)c2)c1 | . | -0.3% | 7.7% | . | -28.8% | .
CN(C)CCC(=O)[C@@]1(O)CC[C@H]2[C@H]3CC=C4C[C@@H](O)CC[C@]4(C)[C@H]3CC[C@]21C | 0.316µM* | . | . | . | . | -10.6%
COc1cc(/C=C2/C(=O)N(c3ccc([N+](=O)[O-])cc3)N=C2N2CCOCC2)ccc1O | ? | -2.5% | -5.0% | ? | -23.4% | .
Cc1nc(-c2ccc(C(=O)N3CCCC3)cc2)cs1 | 25.1µM* | -1.1% | 1.1% | -10.9% | -5.7% | .
COc1ccc(C(C)=O)cc1CSCCC(=O)O | -4.9% | 2.7% | 5.6% | -4.4% | -2.6% | 28.2µM*
CCOC(=O)C1CCCN(C(=O)c2ccc(Cl)cc2)C1 (stereo not given) | -6.5% | -3.2% | -1.9% | -3.9% | 3.5% | .
CC(C)CC1C(C#N)=C(N)OC2=C1C(=O)CC(c1ccccc1)C2 (stereo not given) | ? | -1.2% | -24.2% | -16.0% | -21.4% | .
Cc1cccc(NC(=O)c2cnc3scc(C)n3c2=O)c1 | -15.1% | 6.4% | 2.8% | -4.5% | -8.8% | ?
CC1CCN(S(=O)(=O)c2nnc(NC(=O)c3ccc(C(C)C)cc3)s2)CC1 | . | ? | . | 2.82µM* | ? | .
CC(=O)NC(=S)Nc1sc2c(c1C(N)=O)CCC(C)C2 (stereo not given) | 8.91µM* | -0.7% | -0.6% | ? | -6.7% | .
CCCC(=O)OCCNc1cc(SCc2ccco2)c2nonc2c1[N+](=O)[O-] | 4.47µM* | ? | -1.3% | 3.98µM* | 4.47µM*[quencher] | ?
N#C/C(=C\c1cccc([N+](=O)[O-])c1)c1nnc2n1CCCCC2 | 20µM* | -6.5% | ? | -6.8% | -1.1% | 31.6µM*
O=C(CSCC(=O)NCc1ccco1)NCc1ccco1 | ? | 3.8% | 10.3% | 4.0% | 6.9% | -5.9%
CN1C(=O)C(O)(CC(=O)c2ccc3c(c2)OCO3)c2ccccc21 (stereo not given) | -0.1% | 9.1% | -18.3% | 14.8% | 15.1% | -14.6%
C[N+]1(CC(O)COCC2COc3ccccc3O2)CCOCC1 (stereo not given) | -3.8% | 5.4% | 8.2% | -3.0% | -5.2% | .
O=C(Cn1c(=O)n(Cc2nc(-c3ccccc3)no2)c(=O)c2cc3c(cc21)OCO3)Nc1ccc(Cl)cc1 | . | 20µM* | . | 23.8% | -11.1% | .
CSc1nc(C)cc(Nc2cccc(C(=O)O)c2)n1 | . | 8.1% | . | 4.6% | 2.6% | .
Cc1ccc(S(=O)(=O)Nc2ccc(S(=O)(=O)N3CCCC3)cc2)cc1 | 0.562µM* | 3.5% | 6.9% | 1.4% | -3.1% | -10.9%
COC(=O)Cc1ccc(NC(=S)Nc2ccccn2)cc1 | -6.7% | 5.4% | -2.6% | -3.7% | -6.2% | .
O=C(CCNS(=O)(=O)c1cccc2nsnc12)Nc1ccc2c(c1)OCCO2 | -3.4% | 0.5% | -9.8% | -12.9% | -13.4% | 0.9%
COc1ccc(N2CCc3c(C)nc4c(OC)cc(OC)cc4c32)cc1 | -2.1% | -2.9% | -6.0% | -6.1% | -4.7% | .
